In PubChem BioAssay (EPA / NIEHS):
Records with an inconclusive call do not appear. Activity calls are given as the source filed them. How the source made its calls, unless noted: active means hit-call score of the fitted dose curve at least 0.9, where 1 is the maximum; inactive means score below 0.9.

How the values were obtained:
[1] = CEETOX_H295R_OHPREG_noMTC: CeeTox H295R High-throughput Steroidogenesis Assay for OH-Pregnenolone (OHPREG), maximum tolerated concentration (MTC) filtered results only (AID 2283912); details: actives raise or lower the signal
Outline: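 Medium 17alpha-hydroxypregnenolone quantified by reverse-phase HPLC-MS/MS after 48 h chemical exposure of forskolin-prestimulated (10 uM, 48 h) H295R, 0.1% DMSO final. Fitting bidirectional relative to DMSO; no maximum-tolerated-concentration filtering applied.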

[2] = CEETOX_H295R_OHPROG_noMTC: CeeTox H295R High-throughput Steroidogenesis Assay for OH-Progesterone (OHPROG), maximum tolerated concentration (MTC) filtered results only (AID 2283914); details: actives raise or lower the signal
Outline: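 After 48 h forskolin (10 uM) prestimulation, H295R adrenal cells received test chemical in 0.1% DMSO for 48 h. Medium 17alpha-hydroxyprogesterone was MTBE-extracted and measured by HPLC-MS/MS; gain or loss relative to DMSO, no MTT-based MTC filtering.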

[3] = CEETOX_H295R_PROG_noMTC: CeeTox H295R High-throughput Steroidogenesis Assay for Progesterone (PROG), maximum tolerated concentration (MTC) filtered results only (AID 2283920); details: actives raise or lower the signal
Outline: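 Progesterone secreted into medium was measured by HPLC-MS/MS after MTBE extraction, following 48 h chemical exposure (0.1% DMSO) of forskolin-prestimulated (10 uM, 48 h) H295R adrenal cells. Gain or loss fitted against DMSO; no MTC filtering.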

[4] = test system: Sodium/Iodide Symporter (NIS), SLC5A5 (gene 6528); assay: CPHEA_Stoker_NIS_Inhibition_RAIU: CPHEA's Radioactive Iodide Uptake (RAIU) Assay for Sodium/Iodide Symporter (NIS) Inhibition, Stoker and Laws Labs (AID 2283841; active means hit-call score of the fitted dose curve at least 0.9, where 1 is the maximum)
Outline: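 hNIS-HEK293T-EPA cells incubated 2 h at room temperature with compound (0.001–100 uM, 0.5% DMSO) and 329 pM final 125I in HBSS/10 mM HEPES, pH 7.4. Intracellular 125I counted; normalised to DMSO maximal uptake, triplicate, three biological replicates.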

[5] = CPHEA_Stoker_NIS_Cytotoxicity: Cytotoxicity Assessment for CPHEA's Radioactive Iodide Uptake (RAIU) Assay for Sodium/Iodide Symporter (NIS) Inhibition, Stoker and Laws Labs (AID 2283897; active means hit-call score of the fitted dose curve at least 0.9, where 1 is the maximum;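 on AC50: active means loss of ATP signal versus DMSO meaning cytotoxicity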)
Outline: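 hNIS-HEK293T-EPA cells, human NIS expressed in HEK293T, treated 2 h with chemicals (0.001–100 uM, 0.5% final DMSO). ATP content read by CellTiter-Glo luminescence; loss of signal analysed relative to DMSO.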

[6] = CEETOX_H295R_ESTRADIOL_noMTC: CeeTox H295R High-throughput Steroidogenesis Assay for Estradiol, maximum tolerated concentration (MTC) filtered results only (AID 2283919); details: actives raise or lower the signal
Outline: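 Readout: dansyl-derivatized estradiol quantified by LC-MS/MS in medium from H295R cells dosed 48 h (0.1% DMSO) following 48 h forskolin (10 uM) prestimulation. Gain or loss of signal fitted against DMSO; no MTC filtering applied.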

[7] = CEETOX_H295R_ESTRONE_noMTC: CeeTox H295R High-throughput Steroidogenesis Assay for Estrone, maximum tolerated concentration (MTC) filtered results only (AID 2283921); details: actives raise or lower the signal
Outline: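 Estrone in spent medium, quantified by tandem MS following dansyl chloride derivatization, after 48 h chemical exposure (0.1% DMSO) of forskolin-prestimulated (10 uM, 48 h) H295R cells; concentrations not MTC-filtered, bidirectional fit against DMSO.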

[8] = CEETOX_H295R_ANDR_noMTC: CeeTox H295R High-throughput Steroidogenesis Assay for Androstenedione (ANDR), maximum tolerated concentration (MTC) filtered results only (AID 2283915); details: actives raise or lower the signal
Outline: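 Androstenedione secreted into medium was measured by LC-MS/MS after MTBE extraction. Human adrenal H295R cells received 10 uM forskolin for 48 h before 48 h chemical exposure (0.1% DMSO). Gain or loss fitted against DMSO, including concentrations above the MTT-derived MTC.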

[9] = CEETOX_H295R_TESTO_noMTC: CeeTox H295R High-throughput Steroidogenesis Assay for Testosterone (TESTO), maximum tolerated concentration (MTC) filtered results only (AID 2283924); details: actives raise or lower the signal
Outline: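 Medium testosterone, measured by HPLC-MS/MS after liquid-liquid extraction, was fitted in both directions relative to DMSO without MTC filtering. Adrenal H295R cells received 48 h chemical exposure (0.1% DMSO final) after 48 h forskolin (10 uM) prestimulation; viability by MTT.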

THRB (gene 7068) [10] = molecular target: THRB (gene 7068) (UniProt P10828); assay: TOX21_TRB_BLA_Antagonist_Followup_ratio: Tox21 Thyroid Hormone Receptor beta Antagonism Beta-lactamase (BLA) Follow-Up Assay, Ratio (AID 2283958; active means hit-call score of the fitted dose curve at least 0.9, where 1 is the maximum)
Chain of THRB (gene 7068) (P10828 whole entry, looked up, the tested form may be a part): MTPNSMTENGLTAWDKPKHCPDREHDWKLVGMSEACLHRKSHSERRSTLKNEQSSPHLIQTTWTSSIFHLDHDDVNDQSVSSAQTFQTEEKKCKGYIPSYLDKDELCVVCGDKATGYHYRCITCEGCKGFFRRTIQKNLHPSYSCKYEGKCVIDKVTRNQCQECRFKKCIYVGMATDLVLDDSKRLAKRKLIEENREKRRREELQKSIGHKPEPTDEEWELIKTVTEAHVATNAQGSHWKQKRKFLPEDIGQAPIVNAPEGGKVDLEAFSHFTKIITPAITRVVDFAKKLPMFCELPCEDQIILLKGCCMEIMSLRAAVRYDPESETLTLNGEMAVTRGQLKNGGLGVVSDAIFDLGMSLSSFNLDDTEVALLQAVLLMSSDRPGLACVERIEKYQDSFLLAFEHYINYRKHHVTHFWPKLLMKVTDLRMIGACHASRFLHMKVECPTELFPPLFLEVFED
Outline: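 Using charcoal-stripped 2% FBS medium, human TRβ-LBD/GAL4 reporter HEK293T cells received test compounds for 18 h. The endpoint is the cleaved-to-uncleaved substrate ratio (460/530 nm).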

[11] = TOX21_TRB_BLA_Antagonist_Followup_viability: Viability Assessment in the Tox21 Thyroid Hormone Receptor beta Antagonism Beta-lactamase (BLA) Follow-Up Assay (AID 2283961; active means hit-call score of the fitted dose curve at least 0.9, where 1 is the maximum)
Outline: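 Viability read as CellTiter-Glo ATP luminescence (loss of signal = cytotoxicity) in the same plates as the TRβ-bla readout. TRβ-LBD/GAL4 UAS-bla HEK293T cells were exposed to compounds, 11 concentrations in triplicate, for 18 h at 37C/5% CO2.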

THRB (gene 7068) [12] = molecular target: THRB (gene 7068) (UniProt P10828); assay: TOX21_TRB_COA_Antagonist_Followup_ratio: Tox21 Thyroid Hormone Receptor beta Antagonism through Coactivator Recruitment Follow-Up Assay, Ratio (AID 2283967; active means hit-call score of the fitted dose curve at least 0.9, where 1 is the maximum)
Outline: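 Coactivator recruitment to the GST-tagged TRb ligand-binding domain (5.0 nM) was read as the 520/495 nm TR-FRET ratio, using 200 nM fluorescein SRC-2 peptide and 2 nM terbium anti-GST. Scaled between DMSO and T3 wells; loss of signal fitted.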

Structure (SMILES): CCCCCC1C(=O)CCC1CC(=O)OC (stereo unspecified)
- outcome [1]: inactive
- outcome [2]: inactive
- outcome [3]: inactive

Structure (SMILES): CCCCCCCCCCCCOCCOS(=O)(=O)O
- AC50 [4]: 9.92 µM (active)
- outcome [5]: inactive

Structure (SMILES): COC(=O)c1ccc(C(=O)OC)cc1
- outcome [1]: inactive
- outcome [2]: inactive
- outcome [6]: inactive
- outcome [7]: inactive

Structure (SMILES): O=C(c1ccc(OCCN2CCCCC2)cc1)c1c(-c2ccc(O)cc2)sc2cc(O)ccc12
- AC50 [5]: 9.92 µM (active)

Structure (SMILES): CCCCCCCCOS(=O)(=O)O
- outcome [5]: inactive

Structure (SMILES): O=C(O)C(F)(F)C(F)(F)C(F)(F)C(F)(F)C(F)(F)C(F)(F)C(F)(F)C(F)F
- AC50 [4]: 18.4 µM (active)

Structure (SMILES): COC(=O)C(C)Oc1ccc(Oc2ncc(C(F)(F)F)cc2Cl)cc1 (stereo unspecified)
- outcome [4]: inactive
- outcome [5]: inactive
- AC50 [1]: 14.1 µM (active)
- AC50 [2]: 1.86 µM (active)
- AC50 [6]: 23.5 µM (active)
- AC50 [3]: 35.1 µM (active)
- AC50 [7]: 27.9 µM (active)

Structure (SMILES): CC(=O)C1=C(C)[C@@H]2C[C@@]3(C1)[C@H](C)CC[C@H]3C2(C)C
- outcome [4]: inactive
- outcome [5]: inactive

Structure (SMILES): O=C(O)C(F)(F)OC(F)(F)C(F)(F)OC(F)(F)C(F)(F)C(F)(F)C(F)(F)F
- outcome [4]: inactive

Structure (SMILES): CC(=O)N(C)C
- outcome [4]: inactive

Structure (SMILES): COc1cc(OC)c2ccc(=O)oc2c1
- outcome [1]: inactive
- outcome [8]: inactive
- outcome [6]: inactive
- outcome [3]: inactive
- outcome [7]: inactive
- outcome [9]: inactive

Structure (SMILES): CC(=O)OC/C=C(C)/C=C/C=C(C)/C=C/C1=C(C)CCCC1(C)C
- outcome [1]: inactive
- outcome [2]: inactive
- outcome [6]: inactive
- AC50 [3]: 34 µM (active)
- outcome [7]: inactive

Structure (SMILES): C#C[C@]1(O)CC[C@H]2[C@@H]3CCc4cc(O)ccc4[C@H]3CC[C@@]21C
- outcome [4]: inactive
- outcome [5]: inactive
- AC50 (THRB (gene 7068) [10]): 38.3 µM (active)
- outcome [11]: inactive
- outcome (THRB (gene 7068) [12]): inactive

Structure (SMILES): O=C(OCc1ccccc1)c1ccccc1O
- AC50 [4]: 9.92 µM (active)
- outcome [5]: inactive
